Assay results as given in PMC5540273 (PLoS ONE, 2017).

Tests used:
Conditions in all cases: concentration: 1 μM, replicates: in singlicate; n = 1
PRP4 = system: PRP4
PYK2 = system: T1, PYK2
T1 construct: gene PTK2B

QSK = system: QSK
RAF1 = system: RAF1
RET = system: RET
RIOK1 = system: RIOK1
RIOK2 = system: RIOK2
RIOK3 = system: RIOK3
RIPK1 = system: RIPK1
RIPK2 = system: RIPK2
RIPK4 = system: RIPK4
RIPK5 = system: RIPK5
ROCK1 = system: ROCK1
ROCK2 = system: ROCK2
ROS1 = system: ROS1
[1] = system: RPS6KA4(Kin.Dom.1-N-terminal)
[2] = system: RPS6KA4(Kin.Dom.2-C-terminal)
[3] = system: RPS6KA5(Kin.Dom.1-N-terminal)
[4] = system: RPS6KA5(Kin.Dom.2-C-terminal)
[5] = system: T2, RSK1(Kin.Dom.1-N-terminal)
T2 construct: gene RPS6KA1
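Further: KINOMEscan kinase panel screen.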

Compound | %Inh (PRP4) | %Inh (PYK2) | %Inh (QSK) | %Inh (RAF1) | %Inh (RET) | %Inh (RIOK1) | %Inh (RIOK2) | %Inh (RIOK3) | %Inh (RIPK1) | %Inh (RIPK2) | %Inh (RIPK4) | %Inh (RIPK5) | %Inh (ROCK1) | %Inh (ROCK2) | %Inh (ROS1) | %Inh [1] | %Inh [2] | %Inh [3] | %Inh [4] | %Inh [5]
COc1ccc(CSc2nnc(-c3ccc4ncsc4c3)o2)cc1C(F)(F)F | 20% | 0% | 0% | 7% | 0% | 10% | 13% | 22% | 0% | 0% | 0% | 0% | 11% | 0% | 0% | 0% | 5% | 17% | 10% | 0%
Nc1cccc(-c2ccc3c(N)n[nH]c3c2)n1 [GSK2192730] | 12% | 0% | 10% | 0% | 0% | 82% | 34% | 86% | 18% | 0% | 41% | 0% | 0% | 0% | 0% | 0% | 0% | 0% | 4% | 24%
CS(=O)(=O)Cc1ccc(Nc2nccc(-c3c(-c4cccc(NC(=O)C5CCCCC5)c4)nn4ncccc34)n2)cc1 [GSK350559] | 1% | 0% | 34% | 0% | 34% | 28% | 0% | 36% | 13% | 5% | 44% | 39% | 37% | 21% | 21% | 0% | 35% | 0% | 16% | 11%
Cc1c(Cn2c3ccccc3n3c(=O)cc(N4CCOCC4)nc23)cccc1C(F)(F)F [GSK2306394] | 0% | 0% | 0% | 0% | 0% | 35% | 12% | 0% | 4% | 0% | 3% | 0% | 0% | 4% | 0% | 13% | 0% | 15% | 0% | 0%
CNc1cc(-c2ccc3c(N)n[nH]c3c2)nc(N)n1 [GSK2224810] | 0% | 0% | 0% | 0% | 35% | 84% | 12% | 72% | 3% | 9% | 64% | 0% | – | 29% | 17% | 0% | 15% | 0% | 35% | 2%
CSc1ccc(-c2nc3n(c2-c2ccncc2)CCC3)cc1 [SKF-105561] | 1% | 0% | 31% | 0% | 0% | 0% | 0% | 5% | 0% | 74% | 13% | 17% | 23% | 0% | 6% | 6% | 10% | 5% | 0% | 0%
COC(=O)c1cccc(NC(=O)NC2CCN(c3ccnc(Nc4ccc(F)cc4)n3)C2)c1 (stereo not drawn) [GSK1379725] | 41% | 0% | 6% | 4% | 5% | 10% | 0% | 0% | 0% | 0% | 18% | 0% | 0% | 0% | 0% | 0% | 0% | 0% | 16% | 8%
O=C(Nc1n[nH]c2cc(-c3ccsc3)ccc12)C1CC1 [SB-732932] | 15% | 11% | 26% | 0% | 0% | 83% | 16% | 0% | 56% | 0% | 35% | 8% | 7% | 0% | 0% | 12% | 17% | 0% | 13% | 26%
CNc1nc(-c2ccc3c(N)n[nH]c3c2)cc(N2C[C@@H](C(=O)Nc3ccccc3)CC[C@H]2C)n1 [GSK2298859] | 11% | 0% | 18% | 4% | 4% | 57% | 0% | 38% | 1% | 0% | 0% | 0% | – | 61% | 36% | 22% | 0% | 29% | 50% | 0%
Cc1ccccc1Cn1ccn2c(=O)cc(N3CCOCC3)nc12 [GSK2269905] | 14% | 0% | 0% | 8% | 0% | 0% | 0% | 0% | 0% | 0% | 0% | 0% | 0% | 0% | 0% | 23% | 0% | 12% | 0% | 25%
COc1nccc(-c2c(-c3ccc(F)cc3)ncn2CCCN2CCOCC2)n1 [SB-282852] | 24% | 0% | 0% | 11% | 0% | 46% | 0% | 10% | 0% | 0% | 47% | 6% | 32% | 20% | 0% | 17% | 0% | 0% | 0% | 0%
COc1ccc2cc(-c3nc(-c4ccccc4C(C)C)[nH]c3-c3ccncc3)ccc2c1 [SB-660566] | 4% | 1% | 2% | 39% | 4% | 34% | 0% | 0% | 2% | 21% | 25% | 4% | 35% | 0% | 0% | 6% | 0% | 4% | 0% | 42%
COc1ccc(CSc2nnc(-c3ccc4nccn4c3)o2)cc1C(F)(F)F | 4% | 0% | 11% | 4% | 23% | 15% | 32% | 17% | 5% | 0% | 0% | 0% | 14% | 0% | 3% | 11% | 21% | 22% | 1% | 18%
Cc1ccc(NC(=O)c2ccc(Cl)cc2)cc1-c1ccc(C(=O)Nc2ccncc2)cc1 [GSK1398467] | 46% | 18% | 0% | 35% | 0% | 32% | 0% | 8% | 0% | 12% | 9% | 0% | 0% | 17% | 8% | 13% | 0% | 17% | 49% | 10%
Cn1cnc2c(N)ncnc21 [SKF-97623] | 22% | 0% | 0% | 0% | 0% | 0% | 0% | 0% | 10% | 0% | 0% | 0% | 38% | 26% | 0% | 0% | 0% | 0% | 0% | 23%
COc1ccc(Nc2nccc(NCCNC(=O)Nc3cc(C)ccc3C)n2)cc1 [GSK1379899] | 6% | 0% | 0% | 3% | 16% | 35% | 0% | 24% | 4% | 0% | 6% | 0% | 6% | 14% | 5% | 8% | 0% | 49% | 0% | 0%
CC(C)c1cc(-c2ccc3c(N)n[nH]c3c2)nc(N)n1 [GSK2250882] | 4% | 28% | 4% | 0% | 0% | 86% | 14% | 82% | 0% | 0% | 4% | 0% | 28% | 20% | 23% | 13% | 3% | 0% | 25% | 14%
CCn1c(-c2ccccc2)nc2cnccc21 [SB-733416] | 7% | 20% | 9% | 3% | 23% | 45% | 0% | 0% | 0% | 6% | 41% | 5% | 9% | 0% | 7% | 0% | 0% | 3% | 0% | 0%
COc1cccc(NC(=O)Nc2ccc(C)c(-c3ccc(C(=O)Nc4ccncc4)cc3)c2)c1 [GSK1398474] | 52% | 13% | 0% | 78% | 33% | 27% | 0% | 0% | 0% | 0% | 23% | 0% | 0% | 0% | 0% | 18% | 0% | 12% | 40% | 16%
